PubChem BioAssay (EPA / NIEHS)
Active and inactive are the calls of the source. How the source made its calls: active means hit-call score of the fitted dose curve at least 0.9, where 1 is the maximum; inactive means score below 0.9.

Key:
Conditions in all cases: mRNA level, 48 h; actives raise or lower the signal
[1] = read-out: Cytochrome P450 (CYP24A1), CYP24A1 (gene 1591); assay: LTEA_HepaRG_CYP24A1: Life Technologies and Expression Analysis (LTEA) Assay for Cytochrome P450 (CYP24A1) using HepaRG (AID 2283478)
Summary of the method: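 Differentiated HepaRG cells, pre-cultured 48 h, were exposed in duplicate for 48 h in serum-free induction medium to 8 half-log concentrations (top 100 uM, 0.5% DMSO). CYP24A1 mRNA was quantified by TaqMan qRT-PCR, normalized to ACTB/GAPDH/POLR2A, fitted bidirectionally versus DMSO.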

[2] = read-out: cysteine-aspartic acid protease (CASP8), CASP8 (gene 841); assay: LTEA_HepaRG_CASP8: Life Technologies and Expression Analysis (LTEA) Assay for cysteine-aspartic acid protease (CASP8) using HepaRG (AID 2283480)
Summary of the method: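 Concentration-response in duplicate up to 100 uM (half-log steps, 0.5% DMSO) on differentiated HepaRG cultures for 48 h. Expression change of CASP8 mRNA is determined by TaqMan qRT-PCR with housekeeping-gene normalization.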

[3] = read-out: Cytochrome P450 (CYP2B6), CYP2B6 (gene 1555); assay: LTEA_HepaRG_CYP2B6: Life Technologies and Expression Analysis (LTEA) Assay for Cytochrome P450 (CYP2B6) using HepaRG (AID 2283481)
Summary of the method: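 Differentiated HepaRG cells, serum-free induction medium, exposed 48 h in duplicate to 8-point half-log concentrations from 100 uM in 0.5% DMSO. CYP2B6 mRNA by qRT-PCR, normalized to ACTB, GAPDH, POLR2A; bidirectional fit versus DMSO.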

[4] = read-out: Cytochrome P450 2C19 (Homo sapiens) (UniProt P33261); assay: LTEA_HepaRG_CYP2C19: Life Technologies and Expression Analysis (LTEA) Assay for CYP2C19 using HepaRG (AID 2283482)
Summary of the method: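 Differentiated human HepaRG cells were exposed for 48 h in serum-free induction medium to 8 concentrations (top 100 uM, half-log steps, 0.5% DMSO). CYP2C19 mRNA was measured by qRT-PCR, normalized to ACTB/GAPDH/POLR2A, and fitted bidirectionally against DMSO.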

CYP2C8 (gene 1558) = assay: LTEA_HepaRG_CYP2C8: Life Technologies and Expression Analysis (LTEA) Assay for CYP2C8 using HepaRG (AID 2283483)
Summary of the method: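 This is a transcriptional endpoint in HepaRG cultures: 48 h exposure, highest concentration 100 uM. CYP2C8 mRNA is quantified by TaqMan qRT-PCR.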

CYP2C9 (gene 1559) = assay: LTEA_HepaRG_CYP2C9: Life Technologies and Expression Analysis (LTEA) Assay for CYP2C9 using HepaRG (AID 2283484)
Summary of the method: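 Eight-point concentration-response (highest 100 uM, half-log dilutions) in HepaRG cells for 48 h; CYP2C9 expression by qRT-PCR normalized to ACTB, GAPDH, POLR2A. Bidirectional fit, DMSO baseline.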

CYP2E1 (gene 1571) = assay: LTEA_HepaRG_CYP2E1: Life Technologies and Expression Analysis (LTEA) Assay for CYP2E1 using HepaRG (AID 2283485)
Summary of the method: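 CYP2E1 transcript measured by Fluidigm qRT-PCR against three housekeeping genes in human HepaRG cells treated 48 h (top 100 uM, half-log steps, 0.5% DMSO vehicle). Gain or loss fitted relative to DMSO baseline.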

CYP4A11 (gene 1579) = assay: LTEA_HepaRG_CYP4A11: Life Technologies and Expression Analysis (LTEA) Assay for CYP4A11 using HepaRG (AID 2283486)
Summary of the method: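 Differentiated HepaRG cells, serum-free induction medium, exposed 48 h in duplicate to 8-point half-log series from 100 uM in 0.5% DMSO. CYP4A11 mRNA measured by qRT-PCR, normalized to ACTB, GAPDH, POLR2A; bidirectional fit versus DMSO.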

[5] = read-out: Cytochrome P450 3A4 (Homo sapiens) (UniProt P08684); assay: LTEA_HepaRG_CYP3A4: Life Technologies and Expression Analysis (LTEA) Assay for CYP3A4 using HepaRG (AID 2283487)
Summary of the method: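 In a human hepatic line (HepaRG), duplicate wells were treated 48 h with up to 100 uM chemical in half-log dilutions. Endpoint: CYP3A4 mRNA induction or loss relative to 0.5% DMSO vehicle, by qRT-PCR.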

[6] = read-out: DNA damage-inducible transcript 3 (DDIT3), DDIT3 (gene 1649); assay: LTEA_HepaRG_DDIT3: Life Technologies and Expression Analysis (LTEA) Assay for DNA damage-inducible transcript 3 (DDIT3) using HepaRG (AID 2283488)
Summary of the method: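 DDIT3 transcript was quantified by qRT-PCR with ACTB/GAPDH/POLR2A normalization after 48 h chemical treatment of differentiated HepaRG cells in 0.5% DMSO. Dosing was eight-point, half-log, top 100 uM, duplicate wells. Curves fitted bidirectionally versus DMSO.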

[7] = read-out: Pro-epidermal growth factor (Homo sapiens) (UniProt P01133); assay: LTEA_HepaRG_EGF: Life Technologies and Expression Analysis (LTEA) Assay for Epidermal growth factor (EGF) using HepaRG (AID 2283489)
Summary of the method: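 Differentiated human HepaRG cells, plated 48 h then switched to serum-free induction medium, were exposed for 48 h to test chemicals (8-point half-log series, top 100 uM, 0.5% DMSO). EGF mRNA was quantified by qRT-PCR, normalized to ACTB, GAPDH, POLR2A.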

[8] = read-out: Ezrin (EZR), EZR (gene 7430); assay: LTEA_HepaRG_EZR: Life Technologies and Expression Analysis (LTEA) Assay for Ezrin (EZR) using HepaRG (AID 2283491)
Summary of the method: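 Gain or loss of EZR mRNA is scored relative to 0.5% DMSO in human HepaRG cultures treated 48 h with test chemicals in duplicate, eight half-log concentrations from 100 uM.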

[9] = read-out: Cytochrome P450 3A7 (Homo sapiens) (UniProt P24462); assay: LTEA_HepaRG_CYP3A7: Life Technologies and Expression Analysis (LTEA) Assay for CYP3A7 using HepaRG (AID 2283492)
Summary of the method: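 HepaRG cells plated 48 h, then dosed in serum-free induction medium for 48 h at 8 concentrations (top 100 uM, half-log steps, 0.5% DMSO). CYP3A7 mRNA by qRT-PCR, normalised to ACTB/GAPDH/POLR2A; bidirectional fit versus DMSO.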

CYP3A5 (gene 1577) = assay: LTEA_HepaRG_CYP3A5: Life Technologies and Expression Analysis (LTEA) Assay for CYP3A5 using HepaRG (AID 2283493)
Summary of the method: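 mRNA levels were quantified by qRT-PCR on Fluidigm arrays and normalized to three housekeeping genes. Differentiated HepaRG cells received 48 h exposure (top 100 uM, half-log steps, 0.5% DMSO vehicle, duplicate); bidirectional fitting versus DMSO.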

[10] = read-out: Fatty Acid-Binding Protein 1 (FABP1), FABP1 (gene 2168); assay: LTEA_HepaRG_FABP1: Life Technologies and Expression Analysis (LTEA) Assay for Fatty Acid-Binding Protein 1 (FABP1) using HepaRG (AID 2283494)
Summary of the method: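 Values reflect bidirectional concentration-response fitting of FABP1 mRNA change against 0.5% DMSO controls. Human HepaRG cultures received eight half-log doses (top 100 uM) for 48 h; expression quantified by TaqMan qRT-PCR with housekeeping-gene normalization.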

[11] = read-out: Cytochrome P450 4A22 (Homo sapiens) (UniProt Q5TCH4); assay: LTEA_HepaRG_CYP4A22: Life Technologies and Expression Analysis (LTEA) Assay for Cytochrome P450 4A22 (CYP4A22) using HepaRG (AID 2283495)
Summary of the method: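 qRT-PCR of CYP4A22 mRNA (Fluidigm TaqMan, normalized to three housekeeping genes) after 48 h chemical exposure of HepaRG cells; 8-point half-log series, top 100 uM, 0.5% DMSO vehicle. Bidirectional curve fitting vs DMSO baseline.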

[12] = read-out: Cytochrome P450 7A1 (Homo sapiens) (UniProt P22680); assay: LTEA_HepaRG_CYP7A1: Life Technologies and Expression Analysis (LTEA) Assay for Cytochrome P450 7A1 (CYP7A1) using HepaRG (AID 2283496)
Summary of the method: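 HepaRG, 48 h exposure, 8-pt half-log series from 100 uM, 0.5% DMSO vehicle, duplicates. Readout: TaqMan qRT-PCR mRNA vs three housekeeping genes; bidirectional curve fit against DMSO baseline.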

[13] = read-out: Glutathione S-Transferase (GSTA2), GSTA2 (gene 2939); assay: LTEA_HepaRG_GSTA2: Life Technologies and Expression Analysis (LTEA) Assay for Glutathione S-Transferase (GSTA2) using HepaRG (AID 2283497)
Summary of the method: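 Oxidative-stress marker GSTA2 is quantified by TaqMan qRT-PCR in HepaRG cultures treated 48 h across an eight-point range to 100 uM. Expression is normalized to endogenous controls and compared with 0.5% DMSO vehicle.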

[14] = read-out: Cytochrome P450 (CYP1A2), CYP1A2 (gene 1544); assay: LTEA_HepaRG_CYP1A2: Life Technologies and Expression Analysis (LTEA) Assay for Cytochrome P450 (CYP1A2) using HepaRG (AID 2283479)
Summary of the method: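 Differentiated human HepaRG cells in serum-free induction medium were exposed in duplicate for 48 h to 8-point half-log concentrations up to 100 uM in 0.5% DMSO. CYP1A2 mRNA measured by qRT-PCR, normalized to ACTB, GAPDH, POLR2A; bidirectional fit vs DMSO.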

[15] = read-out: Early growth response protein 1 (EGR1) transcription factor, EGR1 (gene 1958); assay: LTEA_HepaRG_EGR1: Life Technologies and Expression Analysis (LTEA) Assay for Early growth response protein 1 (EGR1) transcription factor using HepaRG (AID 2283490)
Summary of the method: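 EGR1 expression change in human HepaRG after 48 h chemical exposure, assessed by housekeeping-normalized qRT-PCR; concentration-response up to 100 uM, fitted in both directions against DMSO controls.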

Measured: AC50

Cytochrome P450 3A4 (Homo sapiens), sequence (P08684 whole entry, looked up): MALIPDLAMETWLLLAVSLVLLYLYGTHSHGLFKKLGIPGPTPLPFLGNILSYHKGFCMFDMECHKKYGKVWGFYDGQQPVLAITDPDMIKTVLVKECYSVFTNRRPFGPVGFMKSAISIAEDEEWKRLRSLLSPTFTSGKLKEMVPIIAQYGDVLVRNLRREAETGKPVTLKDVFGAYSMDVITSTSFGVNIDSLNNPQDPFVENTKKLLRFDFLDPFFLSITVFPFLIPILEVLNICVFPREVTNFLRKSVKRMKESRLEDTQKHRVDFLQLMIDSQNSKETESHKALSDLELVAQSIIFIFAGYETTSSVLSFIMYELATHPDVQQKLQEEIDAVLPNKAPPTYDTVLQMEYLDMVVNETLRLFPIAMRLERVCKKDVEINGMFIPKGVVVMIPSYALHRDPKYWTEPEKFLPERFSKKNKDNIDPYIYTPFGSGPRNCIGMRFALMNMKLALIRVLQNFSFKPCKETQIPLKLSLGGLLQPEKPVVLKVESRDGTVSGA
Cytochrome P450 2C19 (Homo sapiens), sequence (P33261 whole entry, looked up): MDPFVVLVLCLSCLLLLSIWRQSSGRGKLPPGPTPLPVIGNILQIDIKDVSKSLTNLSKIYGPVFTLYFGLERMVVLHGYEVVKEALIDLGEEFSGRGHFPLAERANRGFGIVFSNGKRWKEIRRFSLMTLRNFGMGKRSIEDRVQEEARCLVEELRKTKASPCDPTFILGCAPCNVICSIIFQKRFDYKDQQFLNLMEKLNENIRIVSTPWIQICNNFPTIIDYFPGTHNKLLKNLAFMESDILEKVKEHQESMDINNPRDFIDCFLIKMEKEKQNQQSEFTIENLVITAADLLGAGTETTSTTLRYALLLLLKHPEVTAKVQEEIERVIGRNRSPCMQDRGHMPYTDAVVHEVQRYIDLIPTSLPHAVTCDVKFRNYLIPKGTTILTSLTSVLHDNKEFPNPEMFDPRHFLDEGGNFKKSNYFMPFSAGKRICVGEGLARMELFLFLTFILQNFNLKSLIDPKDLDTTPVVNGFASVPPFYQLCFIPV
Cytochrome P450 3A7 (Homo sapiens), sequence (P24462 whole entry, looked up): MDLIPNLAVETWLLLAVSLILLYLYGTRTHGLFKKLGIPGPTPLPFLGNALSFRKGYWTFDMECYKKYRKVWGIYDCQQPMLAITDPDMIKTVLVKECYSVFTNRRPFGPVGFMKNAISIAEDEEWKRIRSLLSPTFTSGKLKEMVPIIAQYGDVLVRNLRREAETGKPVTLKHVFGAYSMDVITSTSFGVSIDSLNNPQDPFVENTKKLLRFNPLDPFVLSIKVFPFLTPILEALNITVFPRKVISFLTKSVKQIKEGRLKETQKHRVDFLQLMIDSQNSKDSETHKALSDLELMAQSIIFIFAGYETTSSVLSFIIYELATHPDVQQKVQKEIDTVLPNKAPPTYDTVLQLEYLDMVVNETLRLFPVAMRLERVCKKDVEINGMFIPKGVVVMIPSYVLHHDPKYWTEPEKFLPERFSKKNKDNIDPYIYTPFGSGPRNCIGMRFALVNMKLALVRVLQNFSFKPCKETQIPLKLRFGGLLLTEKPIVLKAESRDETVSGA

N#C[C@@H]1CC(F)(F)CN1C(=O)CNC1CC2CCC(C1)N2c1ncccn1 (some centres undefined)
active: [3] 27.8 µM | [4] 69 µM | [5] 50 µM
not listed: [14] | [15]
inactive: all other assays above

ClC1=C(Cl)C(Cl)(Cl)C(Cl)=C1Cl
not listed: [4] | CYP4A11 (gene 1579) | [15]
inactive: all other assays above

c1ccc2c(c1)ccc1ccccc12
active: [3] 5.8 µM | CYP2C8 (gene 1558) 12.7 µM | CYP2C9 (gene 1559) 6.12 µM | CYP2E1 (gene 1571) 10.1 µM | [5] 7.1 µM | [9] 5.99 µM
not listed: [4]
inactive: all other assays above

CCCCCCCCCCCCCCCS(=O)(=O)Oc1ccccc1
active: [14] 5.56 µM | [3] 3.1 µM | [4] 8.59 µM | CYP2C8 (gene 1558) 7.61 µM | CYP2E1 (gene 1571) 14.1 µM | [5] 9.56 µM | [9] 8.39 µM
not listed: CYP4A11 (gene 1579) | [15]
inactive: all other assays above

CC[C@H](C)[C@@H](C(=O)O)n1sc2ccccc2c1=O
active: [14] 50 µM | [3] 10.1 µM
not listed: [4] | [15]
inactive: all other assays above

C[C@@H]1C[C@H]2[C@@H]3CCC4=CC(=O)C=C[C@]4(C)[C@@]3(F)[C@@H](O)C[C@]2(C)[C@@]1(O)C(=O)COP(=O)(O)O
active: CYP2E1 (gene 1571) 25 µM | [5] 9.66 µM
not listed: [14]
inactive: all other assays above
